Molecules are shown by their SMILES. The whole screen tested about 16,000 compounds, of which about 4,000 (25%) were called active. Inconclusive results (about 26%) are left out. A selection follows. A number with no mark means an inactive call. The call rests on the fitted dose curve; in most records, active means well fitted curve in the direction sought with a large enough effect; inconclusive means small, poorly fitted or top-dose-only effect, or effect the other way; inactive means no such curve, though single readings can be large or run the other way.
On the % scale 0 is the no-effect control and ±100 the full control effect.

In the assay the target is Cytochrome P450 2C9 (Homo sapiens) (UniProt P11712). The experiment in a line: Cytochrome panel assay with activity outcomes. The note with it: recombinant CYP, pro-luciferin dealkylation, luminescence, p450-cyp2c9; series mostly up to 57.1 µM; activity, negative = inhibition: at the top concentration.
Chain of Cytochrome P450 2C9 (Homo sapiens) (P11712 whole entry, looked up): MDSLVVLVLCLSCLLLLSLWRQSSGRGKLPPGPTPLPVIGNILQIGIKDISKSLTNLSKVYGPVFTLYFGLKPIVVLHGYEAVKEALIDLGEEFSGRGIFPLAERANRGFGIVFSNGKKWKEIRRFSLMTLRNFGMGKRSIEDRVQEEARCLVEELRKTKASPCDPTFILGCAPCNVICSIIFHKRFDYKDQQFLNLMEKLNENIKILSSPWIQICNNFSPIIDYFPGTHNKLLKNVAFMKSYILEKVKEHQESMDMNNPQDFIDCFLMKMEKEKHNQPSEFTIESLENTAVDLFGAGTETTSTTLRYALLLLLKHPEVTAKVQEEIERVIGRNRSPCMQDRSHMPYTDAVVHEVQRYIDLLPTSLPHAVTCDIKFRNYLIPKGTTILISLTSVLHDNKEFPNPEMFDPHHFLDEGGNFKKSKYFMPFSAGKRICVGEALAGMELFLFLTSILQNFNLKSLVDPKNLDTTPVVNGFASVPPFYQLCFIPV
`CC(=O)CC(=O)Nc1ccc2ccccc2c1`: the “activity, negative = inhibition” value is 21.1% [at 11.4 µM].
Same read-out and setting: under `COc1cc2nc(N3CC=[N+](C(=O)c4ccco4)CC3)nc(N)c2cc1OC` stands -8.49%.
In general, AC50 refers to the midpoint of the concentration-response curve, whichever way the signal moves. In the case of `C=CC[C@@H]1C=C[C@@H](O/N=C\c2ccc(C(=O)N3[C@H](c4ccc(C)cc4)[C@@H](C)CC[C@H]3C(=O)OC)cc2)[C@@H](CO)O1`, the AC50 is 3.98 µM (active).
Consider `CN1CCN(c2ncnc3ccc(-c4ccccc4C#N)cc23)CC1`, for which the activity, negative = inhibition was 2.98% [at 2.29 µM].
`COc1cccc(-c2nc(NCCNC(C)=O)c3ccccc3n2)c1`: the activity, negative = inhibition was 22.4% [at 2.29 µM].
Turning to `CCCCN=c1sc(C(=O)OC)cc(=O)n1CCCC`, the “activity, negative = inhibition” value is -18.9%.
Regarding `c1csc(CNc2ccnc(-c3ccoc3)n2)c1`, the “activity, negative = inhibition” value was -25.1% [at 2.29 µM].
For the compound `Cc1ccc(S(=O)(=O)N(Cc2ccccc2)c2ccccc2C(=O)NCc2ccco2)cc1`, the AC50 is 0.0398 µM (active).
On to `COc1ccccc1CNC(=O)Cn1nnc(-c2ccncc2)n1`, for which the AC50 was 7.94 µM (active).
For `Cc1cc(OC(=O)c2ccc(Cl)cc2Cl)nc(C)n1`, the AC50 is 5.62 µM (active).
`COC(=O)[C@@]1(Cc2ccc(F)cc2)[C@H]2c3cc(C(=O)N4CCCC4)n(CCN4CNCC4=O)c3C[C@H]2CN1C(=O)c1ccccc1`: the AC50 was 7.94 µM (active).
Same read-out and setting: for `O=C(NCc1ccccc1)c1ccc(S(=O)(=O)N2CCCc3ccccc32)cc1` the value was 3.16 µM (active).
On to `COc1ccccc1S(=O)(=O)Nc1ccc(-c2nnc3n2CCCCC3)cc1`, for which the “activity, negative = inhibition” value is -3.81%.
With `COC(=O)CSc1ncc(OC)c(OC)n1`, the “activity, negative = inhibition” value is 6.45%.
As for `CC(Oc1ccc(Cl)cc1)C(=O)/C=C/N(C)C` (configuration not stated), the AC50 is 12.6 µM (active).
In the case of `COc1ccc(NC(=O)N2CCC3(CC2)CCN(C(=O)c2cccc(F)c2)CC3)cc1`, the “activity, negative = inhibition” value is -15.4%.
On to `O=C(NNS(=O)(=O)c1cc(Cl)cc(Cl)c1)c1sccc1-n1cccc1`, for which the AC50 is 0.126 µM (active).
Take `Cc1[nH]c2ccccc2c1/C=C/c1cc[n+](C)cc1`: the “activity, negative = inhibition” value was 23.4%.
`O=C(c1cnccn1)N1CCC2(CCN(Cc3nccs3)CC2)CC1`: the “activity, negative = inhibition” value was 6.72%.
On the same count and under the same terms, under `COc1ccc2nccc(SCC(=O)O)c2c1` stands -6.85% [at 11.4 µM].
On to `N[C@@H](COP(=O)(O)O)C(=O)O`, for which the “activity, negative = inhibition” value is 1.4%.
Regarding `CCC(=O)Nc1nonc1-c1nc2ccccc2n1N(C(=O)CC)C(=O)CC`, the AC50 was 10 µM (active).
Still for that read-out and setting: for `N#CCCn1c(=O)c(CCc2ccccc2)nc2cnc(Oc3ccccc3)nc21` the value was 7.94 µM (active).
For the compound `CC(C)n1nnc2ccccc2c1=O`, the “activity, negative = inhibition” value was -24.8%.
Take `Cc1ccc(C(=O)NNC(=S)NC(=O)c2ccc(Cl)cc2)cc1`: the AC50 was 2 µM (active).
The same measure, in the same setting: for `COCCn1c(=O)c(C)nc2cnc(N3CCNCC3)nc21` the value was “inactive”.
On to `CN1CCN(c2ccc([N+](=O)[O-])cc2S(=O)(=O)N2CCOCC2)CC1`, for which the “activity, negative = inhibition” value is -10.1%.
For the compound `Clc1ccc2c(c1)C(N1CCNCC1)=Nc1ccccc1O2`, the activity, negative = inhibition is -8.46% [at 25.6 µM].
On to `CC#C[C@@]1(O)CC[C@H]2[C@@H]3CCC4=CC(=O)CCC4=C3[C@H](c3ccc(N(C)C)cc3)C[C@]21C`, for which the AC50 was 3.98 µM (active).
Turning to `CCN(CC)CC#CCC(C)(c1ccccc1)c1ccccc1`, the AC50 was 15.8 µM (active).
Regarding `CCCN[C@@H](C)C(=O)Nc1c(C)csc1C(=O)OC`, the activity, negative = inhibition was -10.3% [at 25.6 µM].
As to `CCOC(=O)C(NC(C)=O)C(OC(C)=O)c1cccc(N(CCO)CCO)c1` (configuration not stated), the “activity, negative = inhibition” value is -15.8%.
In the case of `C=CCc1cccc(C2Nc3ccccc3C(=O)N2O)c1O` (configuration not stated), the AC50 is 5.01 µM (active).
For `O=C1COC(c2ccccc2O)=NN1CCCN1CCCC1`, the activity, negative = inhibition is 2.77% [at 11.4 µM].
On to `COc1cccc(CSc2nnc(C(F)(F)F)n2Cc2ccc(F)cc2)c1`, for which the AC50 is 11.2 µM (active).
As for `Cn1c(=O)c2c(ncn2CCO)n(C)c1=O`, the activity, negative = inhibition is -1.08% [at 25.6 µM].
For the compound `CCSc1nnc2n(N)c(=O)c3ccccc3n12`, the “activity, negative = inhibition” value is -10.6%.
Same read-out and setting: under `CC1(C)C2([N+](=O)[O-])CN3CC1([N+](=O)[O-])CN(C2)C31CCCC1` stands -7.73%; under `Cc1noc(C)c1C(=O)N1CCC2(CC1)CCN(C(c1ccccc1)c1ccccc1)CC2`, -8.71%.
On to `Cc1cccc(CNc2ccnc(-c3ccc(C(=O)N(C)C)cc3)n2)c1`, for which the activity, negative = inhibition was -11.3% [at 2.29 µM].
Turning to `CCN1CCC[C@@H](OC(=O)C(c2ccccc2)c2ccccc2)C1`, the activity, negative = inhibition was -2.59% [at 25.6 µM].
With `CN(C)/C=C/C(=O)c1ccc(F)cc1`, the AC50 entry is “inactive”.

For the origin of these results see PubChem BioAssay AID1851 (National Center for Advancing Translational Sciences (NCATS), 2009).
